The source of these data is PubChem BioAssay AID1578 (Sanford-Burnham Center for Chemical Genomics, 2009).

Structures are written as SMILES. Hit rate of the full screen: of about 290,000 compounds, about 3,000 (1%) were called active. Cut-off read from the data, not from the text of the source: active = inhibition mostly above about 36% (no sharp cut-off); inactive = mostly below about 34%. Many of the other results were omitted from the sample, so actives are more common in it than they were.

A short description of the assay: inhibition of NOD1-driven NF-kB reporter – cell-based, luminescence, uHTS, primary screen (AID 1578).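 Note: HEK-293T reporter cells stimulated with the NOD1 agonist gamma-tri-DAP.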 The settings on record: NOD1-driven NF-kB luciferase reporter cells, at 4 µM, stronger effect = higher value. For orientation: A reporter such as luciferase makes a cellular process visible.
Broadly, the inhibition is the change of the read-out against control, counted positive when it falls. `COc1ccc(NC(=S)NC(NC(C)=O)C(Cl)(Cl)Cl)c([N+](=O)[O-])c1` (stereo not drawn): the inhibition is -5.3% (inactive).

For `Cc1ccc(C)c(NC(=O)COC(=O)c2cccc3c2C(=O)c2ccccc2C3=O)c1`, the inhibition is 16.2% (inactive).

For `COCc1cc(Sc2ccc(Cl)cc2)nc(C)n1`, the inhibition was -2.4% (inactive).

As for `COc1ccc(OC)c(NC(=O)CNC(=O)Cn2ccc3ccccc3c2=O)c1`, the inhibition was -4% (inactive).

`CCOC(=O)CC1C(=O)NCCN1c1nc2ccc(C)cn2c(=O)c1/C=C1\SC(=S)N(CC(C)C)C1=O` (stereo not drawn): the inhibition is 3.2% (inactive).

In the case of `COc1cccc(C2CC(c3cccs3)=NN2S(C)(=O)=O)c1` (stereo not drawn), the inhibition was 47.7% (active).

With `O=C(CSc1nc2c(cnn2-c2ccc(F)cc2)c(=O)[nH]1)N1CCCc2ccccc21`, the inhibition was 4.3% (inactive).

`Cc1cc(N/N=C/c2ccccc2F)nc(NCc2ccccc2)n1`: the inhibition was -2.7% (inactive).

`Cc1cccc(-c2nnc(SCC(=O)NC3CC3)n2C)c1`: the inhibition is -27.5% (inactive).

Consider `Cc1ccccc1-n1c(SCc2csc(Nc3ccccc3)n2)nnc1-c1cccnc1`, for which the inhibition is -18.5% (inactive).

`Cc1cc(-c2ccc(C)c(S(=O)(=O)NCc3ccc(Br)cc3)c2)on1`: the inhibition is 72.5% (active).

Regarding `CC(CNC(=O)COc1ccccc1)OC(=O)Nc1cccc(Cl)c1` (stereo not drawn), the inhibition is 16.6% (inactive).

As for `CCc1ccc2c(c1)C1(NN=C(c3ccc(C)cc3)S1)C(=O)N2` (stereo not drawn), the inhibition was 15.2% (inactive).

On to `CCN(CC)S(=O)(=O)c1ccc(C(=O)Nc2cccc(C)c2)cc1`, for which the inhibition was -4.2% (inactive).

As to `Cc1cccc(NC(=O)Nc2cccc(C#N)c2)n1`, the inhibition was -17.2% (inactive).

As to `O=c1cc(-c2ccc3c(c2)OCO3)oc2ccccc12`, the inhibition was -38.2% (inactive).

On to `COc1cccc(OCc2cc(C(=O)NCc3ccc4c(c3)OCO4)no2)c1`, for which the inhibition was -60.1% (inactive).

On to `CCOc1ccc(S(=O)(=O)Nc2cc(C)ccn2)c2ccccc12`, for which the inhibition was 5.2% (inactive).

In the case of `CCOC(=O)c1c(N)sc2c(OCC)c(Br)ccc12`, the inhibition was -11.3% (inactive).

As for `NNC(=O)c1cccn(Cc2cccc(C(F)(F)F)c2)c1=O`, the inhibition is -7.3% (inactive).

Regarding `CCOc1ccccc1NC(=S)NC(=O)C1CC1`, the inhibition is 65.9% (active).

Take `Cc1ccccc1-c1nsc(SCC(=O)c2ccc(Cl)cc2)n1`: the inhibition was -4.8% (inactive).

Consider `C=CCN1C(=O)C(CC(=O)O)SC1=Nc1ccc(N=Nc2ccccc2)cc1` (stereo not drawn), for which the inhibition is -20.5% (inactive).

Consider `c1ccc2c(c1)N1CCCN=C1N2CCN1CCCCC1`, for which the inhibition was -32.5% (inactive).

Take `FC(F)(F)c1cc(-c2ccccc2)nc(N2CCCCCC2)n1`: the inhibition is 37.9% (active).

Turning to `CC1CN(C(=O)CN2C(=O)c3ccccc3C2=O)CC(C)O1` (stereo not drawn), the inhibition is -11.2% (inactive).

For `COC(=O)c1ccc2nc(C)c(C)nc2c1`, the inhibition was -2.5% (inactive).

Turning to `Cc1cc(N=CC2=C(O)CC(C)(C)CC2=O)no1`, the inhibition is 13.1% (inactive).

For the molecule `CCOc1cc(C(C(=O)NCC2CCCO2)N(C(=O)Cn2nnc3ccccc32)c2ccccc2C(C)=O)ccc1O` (stereo not drawn), the inhibition was -47.9% (inactive).

As to `Cc1ccc2c(c1)cc(CN(Cc1cccnc1)C(=O)NCc1ccccc1)c1nnnn12`, the inhibition was -2.2% (inactive).

As for `O=C(c1cc2ccccc2oc1=O)N(Cc1ccc2c(c1)OCO2)Cc1ccco1`, the inhibition is -2.2% (inactive).

In the case of `O=C1N(c2ccccc2)C[C@@H]2C[C@@H](c3cc4ccccc4o3)N3CCC[C@@]123`, the inhibition was 98% (active).

For the molecule `O=C(O)c1ccc(N2CCCCS2(=O)=O)cc1`, the inhibition is -12.1% (inactive).

Turning to `CC(=O)N/C(=C/c1ccc([N+](=O)[O-])cc1)C(=O)O`, the inhibition is -71.3% (inactive).

`COC(=O)CC1(C(=O)OC)Oc2ccc(Br)cc2C(=O)N1c1cc(Cl)cc(Cl)c1` (stereo not drawn): the inhibition was -11.1% (inactive).

Regarding `CCO[C@H]1OC(C(=O)O)=C[C@@H](c2ccc3c(c2)OCO3)[C@@H]1CCCO`, the inhibition is -10.4% (inactive).

As to `COc1cc(SC)ccc1C(=O)Nc1nccs1`, the inhibition is -52.4% (inactive).

`Cc1cc(NS(=O)(=O)c2ccc(NC(=O)C(C)Oc3ccc(Cl)cc3)cc2)no1` (stereo not drawn): the inhibition was 6.9% (inactive).

As to `CC(NC(=O)NC(=O)c1ccc(Cl)cc1Cl)C1CC1` (stereo not drawn), the inhibition was -53% (inactive).

Consider `O=C(C1=NN[C@@H]2C(=O)N(c3cccc(C(F)(F)F)c3)C(=O)[C@H]12)c1ccc2ccccc2n1`, for which the inhibition was 87.5% (active).

With `CCC/S(C)=N/S(=O)(=O)c1ccc(C)cc1` (stereo not drawn), the inhibition was -6.2% (inactive).

As to `Cc1ccccc1N1C(=O)CC(c2c[nH]c3ccccc23)C1=O` (stereo not drawn), the inhibition is -3.6% (inactive).

On to `O=[N+]([O-])c1cccc(-c2nc(-c3ccccc3)c(-c3cccs3)[nH]2)c1`, for which the inhibition is -1.1% (inactive).

Consider `CN(C)c1ccc(Nc2ncnc3ccc(Br)cc23)cc1`, for which the inhibition is 53.8% (inactive).

As for `Cc1ccc(C(=O)NC2CC3CCC(C2)N3Cc2ccco2)cc1` (stereo not drawn), the inhibition was -13.6% (inactive).

Regarding `CCn1c(=O)c(C(=O)Nc2cnccn2)c(O)c2ccccc21`, the inhibition was 7.9% (inactive).

As for `Cc1ccc(-n2c(C)n[nH]c2=S)cc1C`, the inhibition was 3.4% (inactive).

`CC1Oc2ccccc2N(CC(=O)NCc2ccc3c(c2)OCO3)C1=O` (stereo not drawn): the inhibition was -48.9% (inactive).

As to `CN(C)/C=C/C(=O)c1cnc(-c2ccccc2Cl)s1`, the inhibition is -20.8% (inactive).

Turning to `Cc1cccc(NS(=O)(=O)c2cc(NC(=O)CC(=O)c3ccc([N+](=O)[O-])cc3)ccc2C)c1`, the inhibition is 41.5% (inactive).

Take `Cc1ccc(CN(C)C(=O)CCc2c[nH]c3ccccc23)o1`: the inhibition is -18.4% (inactive).

As to `CCCCn1c(NC(=O)c2ccccc2)c(C#N)c2nc3ccccc3nc21`, the inhibition is 88.5% (active).

`COc1cc(C(=O)Nc2sc3c(c2C(=O)O)CCC3)cc(OC)c1OC`: the inhibition was 7.5% (inactive).

In the case of `C=CCSc1nc2sc3c(c2c(=O)[nH]1)CC(C)(CC)OC3` (stereo not drawn), the inhibition was -17.8% (inactive).

As to `CCCCCN(C(=O)NC(=O)NC(C)CC)S(C)(=O)=O` (stereo not drawn), the inhibition is -3.8% (inactive).

Turning to `Cc1cc(N2CC(C(=O)Nc3nccs3)CC2=O)ccc1C(C)C` (stereo not drawn), the inhibition was -22.4% (inactive).

`O=C1/C(=C/c2ccccc2[N+](=O)[O-])COc2ccccc21`: the inhibition is 47.1% (active).

Consider `Cc1ccc(NC(=O)CCNC(=O)c2ccco2)cc1Cl`, for which the inhibition is -23.6% (inactive).

Turning to `Cc1cc(-n2c(C)cc(C(=O)CN3C(=O)NC4(CCCC4)C3=O)c2C)no1`, the inhibition is -20.6% (inactive).

On to `CC(C)Nc1nc(Cl)nc(N(C#N)CN2C(=O)c3ccccc3S2(=O)=O)n1`, for which the inhibition was -4.8% (inactive).

As for `COc1cccc(CNC(=O)CCl)c1`, the inhibition was 73.9% (active).

Turning to `CCCc1sc(N/N=C/c2ccccn2)nc1-c1ccc(Br)cc1`, the inhibition is -37.7% (inactive).

As for `CC(C)COc1ccc(/C(O)=C2/C(=O)C(=O)N(CCN(C)C)C2c2ccncc2)cc1` (stereo not drawn), the inhibition is -0.8% (inactive).
